40 sequences from the supplement of paper PMC6555819 can be followed below.

The test system of one assay is RXRa homodimer (NR concentration 180 nM). The assay is described as follows: PBM binding z-score (relative to random genomic background probes); higher = stronger binding; sequences stand for … in GC…GCGATTGACAGCGTAGAATGAAGG
Put shortly: (§1)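 Custom Agilent 4×180K protein-binding microarrays carried double-stranded probes. Their 34-nt variable regions held direct-repeat seeds, single-nucleotide variants, half-site ablations and random human genomic background sequences. Arrays were incubated 1 h with ligand-free nuclear receptor dimers in PBS pH 7.4, 2% milk, 0.02% Triton X-100, 1 mM DTT, 0.2 mg/mL BSA and 0.4 mg/ml salmon testes DNA. Antibodies against each partner (one per run) detected binding, and scanned fluorescence was regression-normalized. Binding z-scores use random background probes as reference.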
GCTCGGAGGACAAGGTCAGTGCTTTGTCCGTAGA gave a PBM binding z-score of 1.29.

With CCGTGTAGGTTATGGGGCATTCAGGCAACGGTGA, the PBM binding z-score is 0.777.

Turning to ATCTCTAGGTAAACGTTCAGTGAATCCCGAGGAT, the PBM binding z-score came to 0.0015.

For the sequence GGAACGAGGGCATAGTTGATAGCATCTGTCGACG, the PBM binding z-score is 1.02.

CCTACTGGTCCATTCAGAGGTCATTGATCATATG gave a PBM binding z-score of 3.92.

The sequence TCTGGTTGGTCACGGAGGTCACACACGACGGGTA showed a PBM binding z-score of 4.97.

The sequence CGCACTAGGTCAGAACAGGACAGTGAAGGATGAT registered a PBM binding z-score of 1.34.

As to TCTTGTAGATCAGTAGAGGTTAAGAAAGTGCGCT, the PBM binding z-score worked out at 1.24.

In the case of CAGCCTAGGTCAGGGCTAGTATAGGAGGAACGTT, the PBM binding z-score was determined as 1.49.

The sequence CAAACTAGGTCACAGAGCTCAAAGTCCGTGCGTA returned a PBM binding z-score of 3.73.

On to CGAACTAGGTCATCCAGGACAGTTAATACATTGA, for which the PBM binding z-score turned out to be 2.99.

With CTCGAAAGGTCGGTTTAGGTGAGTATACGGATAA, the PBM binding z-score stood at 1.8.

As to CGTCCAAGGTCAATGCTAGGTCATTGAAAGCATT, the PBM binding z-score worked out at 6.

Turning to CCGACTGGGGCAGAAAGGTTCCCATACCATCCGG, the PBM binding z-score is -0.265.

CCTACTGGGCCAAAAGGGTCATTGATGCCGATAA: the PBM binding z-score was determined as 3.26.

In turn, TCGAGTAGGTTAGGGGCACTCAGAATGGCGTCGA came in with a PBM binding z-score of 0.488.

For TCTGCTAGGCCAGTTGGTCAGCTAACGAGCTGCC, the PBM binding z-score was -0.79.

In turn, ATCTCTAGGTTAGACTCAGTTCAGTGAAGAACGC yielded a PBM binding z-score of 0.687.

GCTTGTAGATCAAGGTTAAGAATGACTAAGCTAA yielded a PBM binding z-score of 0.859.

Take CGTCATAGTTCAACTAAGGTAACGTAAAGCACGC: the PBM binding z-score was determined as 2.7.

AGCCAAAGTTCATCTAGGTAACGTAAGATATGCT had a PBM binding z-score of 4.72.

Sequence TCTTGTAGAACAACAGGAGGTTAAGAAAGATCGA displayed a PBM binding z-score of 0.875.

Take TCTTGTAGATCAGCAGGGTAAGAAAGCTGGCCAA: the PBM binding z-score is -0.0542.

The sequence ACAGACAGGTGAGTGCAGGTAACTCAGCTGGACG gave a PBM binding z-score of 0.412.

As for GCTAGCAGGCCATTTGGGTCCCTCAATGACGGGC, the PBM binding z-score is -0.4.

In turn, TCGAGTAGGTTACCAATGGGGCATCCAGCTTTCT registered a PBM binding z-score of 0.647.

On to TCATATAGGTAAAGGTGAAATTCGAACGATATGA, for which the PBM binding z-score is 2.19.

Sequence GCATATAGGTAATACAAGGTGAAAGTACGATTGT gave a PBM binding z-score of 0.99.

For the sequence TCTTGTAGATCAGCAGGTCAAGAAAGCTGGCCAA, the PBM binding z-score was 2.05.

In turn, CCTTACGGGTCACTGACAGGTTATAGCATTTGGA showed a PBM binding z-score of 5.59.

In turn, ATCTCTAGGTAACAAGTTCAATGAAAGAGAGGAC gave a PBM binding z-score of 1.31.

As for CGTCCAAGGTCAGCAGGTCAATGAAAGCGACGTG, the PBM binding z-score was 5.64.

The sequence CCTTACGGGTCAAGGTTATGGCACGGGTGGTACG displayed a PBM binding z-score of 5.31.

For the sequence ACGATTAGTTGAGACGAGGGCAACCGATAGGTTG, the PBM binding z-score came out at 0.354.

Consider CCGACTGTGGCAGAAAGGTTACCATACCATCCGG, for which the PBM binding z-score stood at 1.47.

TCTATTAGTTGATGAGGGCAACCGAAACAGCGGA: the PBM binding z-score was found to be 1.06.

The sequence CCTACTGGGCCAAGGTCATTAATCAGTCAAAGCA yielded a PBM binding z-score of 2.71.

As for CGAACTAGGTCATTGACAGGACAGTGATTAGTAA, the PBM binding z-score amounted to 2.47.

TCAGACAGGTGAAGGTAGCTCAGGTACGCAGTCG: the PBM binding z-score turned out to be 0.741.

Sequence AGTCAAAGTTCAGGACGAGGTGACGTAAAGCACG returned a PBM binding z-score of 3.53.

Another assay relates to THRa:RXRa (NR concentration 90 nM, RXRa partner concentration 90 nM). Described as above. Put shortly: as §1
In the case of GCTCGGAGGACAAGGTCAGTGCTTTGTCCGTAGA, the PBM binding z-score worked out at 2.77.

CCGTGTAGGTTATGGGGCATTCAGGCAACGGTGA displayed a PBM binding z-score of 0.703.

As to ATCTCTAGGTAAACGTTCAGTGAATCCCGAGGAT, the PBM binding z-score was 0.136.

Sequence GGAACGAGGGCATAGTTGATAGCATCTGTCGACG yielded a PBM binding z-score of 0.72.

Regarding CCTACTGGTCCATTCAGAGGTCATTGATCATATG, the PBM binding z-score is 2.91.

Regarding TCTGGTTGGTCACGGAGGTCACACACGACGGGTA, the PBM binding z-score is 3.58.

Turning to CGCACTAGGTCAGAACAGGACAGTGAAGGATGAT, the PBM binding z-score worked out at 3.71.

TCTTGTAGATCAGTAGAGGTTAAGAAAGTGCGCT gave a PBM binding z-score of 1.88.

As for CAGCCTAGGTCAGGGCTAGTATAGGAGGAACGTT, the PBM binding z-score stood at 1.82.

CAAACTAGGTCACAGAGCTCAAAGTCCGTGCGTA displayed a PBM binding z-score of 3.25.

CGAACTAGGTCATCCAGGACAGTTAATACATTGA: the PBM binding z-score turned out to be 3.54.

On to CTCGAAAGGTCGGTTTAGGTGAGTATACGGATAA, for which the PBM binding z-score worked out at 4.51.

The sequence CGTCCAAGGTCAATGCTAGGTCATTGAAAGCATT registered a PBM binding z-score of 4.65.

With CCGACTGGGGCAGAAAGGTTCCCATACCATCCGG, the PBM binding z-score is -0.504.

CCTACTGGGCCAAAAGGGTCATTGATGCCGATAA came in with a PBM binding z-score of 2.17.

Sequence TCGAGTAGGTTAGGGGCACTCAGAATGGCGTCGA showed a PBM binding z-score of 0.572.

On to TCTGCTAGGCCAGTTGGTCAGCTAACGAGCTGCC, for which the PBM binding z-score is -0.845.

ATCTCTAGGTTAGACTCAGTTCAGTGAAGAACGC: the PBM binding z-score came to 1.52.

GCTTGTAGATCAAGGTTAAGAATGACTAAGCTAA displayed a PBM binding z-score of 1.08.

CGTCATAGTTCAACTAAGGTAACGTAAAGCACGC: the PBM binding z-score was found to be 5.14.

AGCCAAAGTTCATCTAGGTAACGTAAGATATGCT: the PBM binding z-score stood at 3.15.

As for TCTTGTAGAACAACAGGAGGTTAAGAAAGATCGA, the PBM binding z-score is 0.726.

For TCTTGTAGATCAGCAGGGTAAGAAAGCTGGCCAA, the PBM binding z-score was -0.165.

Sequence ACAGACAGGTGAGTGCAGGTAACTCAGCTGGACG displayed a PBM binding z-score of 1.69.

GCTAGCAGGCCATTTGGGTCCCTCAATGACGGGC gave a PBM binding z-score of 0.249.

Sequence TCGAGTAGGTTACCAATGGGGCATCCAGCTTTCT showed a PBM binding z-score of -0.146.

For TCATATAGGTAAAGGTGAAATTCGAACGATATGA, the PBM binding z-score worked out at 1.37.

Take GCATATAGGTAATACAAGGTGAAAGTACGATTGT: the PBM binding z-score was 4.29.

As to TCTTGTAGATCAGCAGGTCAAGAAAGCTGGCCAA, the PBM binding z-score amounted to 1.89.

With CCTTACGGGTCACTGACAGGTTATAGCATTTGGA, the PBM binding z-score came out at 2.98.

ATCTCTAGGTAACAAGTTCAATGAAAGAGAGGAC: the PBM binding z-score turned out to be 1.76.

Sequence CGTCCAAGGTCAGCAGGTCAATGAAAGCGACGTG yielded a PBM binding z-score of 4.03.

The sequence CCTTACGGGTCAAGGTTATGGCACGGGTGGTACG returned a PBM binding z-score of 3.

Turning to ACGATTAGTTGAGACGAGGGCAACCGATAGGTTG, the PBM binding z-score came out at 2.41.

The sequence CCGACTGTGGCAGAAAGGTTACCATACCATCCGG registered a PBM binding z-score of 0.958.

The sequence TCTATTAGTTGATGAGGGCAACCGAAACAGCGGA showed a PBM binding z-score of 1.68.

In the case of CCTACTGGGCCAAGGTCATTAATCAGTCAAAGCA, the PBM binding z-score is 3.1.

Turning to CGAACTAGGTCATTGACAGGACAGTGATTAGTAA, the PBM binding z-score is 2.9.

Take TCAGACAGGTGAAGGTAGCTCAGGTACGCAGTCG: the PBM binding z-score turned out to be 0.667.

AGTCAAAGTTCAGGACGAGGTGACGTAAAGCACG displayed a PBM binding z-score of 3.93.
